# From PubChem
# IkB signaling – suppresses IkB signaling in ABC-DLBCL reporter cells. ABC-DLBCL IkBa-CBG/CBR dual luciferase ratio, 4 h; response scale: scaled: untreated 0%, proteasome inhibitor 100%. Potency, µM (highest dose often 57.1 µM), inactives show top-dose IkBa stabilization activation. 110,000 tested, 0.04% active. AID 445; active = well fitted curve in the direction sought with a large enough effect in the signal ratio, not every such curve was filed as active; inconclusive = small, poorly fitted or top-dose-only effect, or a change in a side signal; the % refers to the signal ratio;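 note: the direction sought is a rising ratio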
#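 Luminescence ratio of IκBα-fused green versus native red beetle luciferase in OCI-Ly3 cells, 4 h post-doxycycline with compound; red signal alone, scaled from basal (0%) to zero light (-100%), flagged nonspecific or cytotoxic effects.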
# CRE-bla Fsk – CRE-bla signaling modulation under forskolin stimulation; CHO CRE-bla reporter (cAMP response element driving beta-lactamase), forskolin EC10, beta-lactamase ratio; Potency, µM (top dose mostly 38.2 µM), without a hit: top-dose activity change, negative = inhibition, hits mostly activators; 71,000 tested, 2.5% active; AID 662; active = well fitted activation curve with a large enough effect in the signal ratio, with a control signal flat, not every such curve was filed as active; inconclusive = small, poorly fitted or top-dose-only effect, or effect the other way, or a change in a side signal; the % refers to the signal ratio; note: % of control where 0% means no effect
#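 Modulation of forskolin-driven signalling is measured in CHO cells carrying a CRE-controlled beta-lactamase reporter. Cells are stimulated with EC10 NKH 477 in the presence of titrated compound for 3 h at 37 °C, then loaded with CCF4 for 2 h at room temperature.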
# HEK293 cAMP cs – raises cAMP in parental HEK293 cells, TSHR agonist counter-screen | 73,000 tested, 2.5% active | parental HEK293 CNG cAMP sensor, membrane potential fluorescence | Potency, µM (highest dose often 57.1 µM), for inactives: top-dose activation, usual class: activators | AID 938; active = well fitted activation curve with a large enough effect; inconclusive = small, poorly fitted or top-dose-only effect; inactive = no such curve, though single readings can be large or run the other way; note: % of control where 0% means no effect; nearly all actives have a fitted effect of over 55% in size
#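 Parental HEK 293 cells stably expressing a modified CNG channel (no TSHR) report cAMP rise as membrane depolarization. Membrane potential dye with 100 uM RO 20-1724 was loaded for 60 min at room temperature, then compound added for 30 min; fluorescence read at 590 nm.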
# TSHR ag – agonists of human thyroid stimulating hormone receptor; P16473; HEK293-CNG-TSHR cells (CNG channel as cAMP sensor), membrane potential dye, cAMP; Potency, µM (highest dose often 57.1 µM), inactives show top-dose activation, usual class: activators; 73,000 tested, 0.48% active; active = well fitted activation curve with a large enough effect in the main read-out, with a control signal flat, not every such curve was filed as active; inconclusive = small, poorly fitted or top-dose-only effect, or a change in a side signal; inactive = no such curve, though single readings can be large or run the other way; % of control where 0% means no effect;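 note: the control signal comes from parental cells without the receptor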
# Target sequence (P16473 whole entry, looked up): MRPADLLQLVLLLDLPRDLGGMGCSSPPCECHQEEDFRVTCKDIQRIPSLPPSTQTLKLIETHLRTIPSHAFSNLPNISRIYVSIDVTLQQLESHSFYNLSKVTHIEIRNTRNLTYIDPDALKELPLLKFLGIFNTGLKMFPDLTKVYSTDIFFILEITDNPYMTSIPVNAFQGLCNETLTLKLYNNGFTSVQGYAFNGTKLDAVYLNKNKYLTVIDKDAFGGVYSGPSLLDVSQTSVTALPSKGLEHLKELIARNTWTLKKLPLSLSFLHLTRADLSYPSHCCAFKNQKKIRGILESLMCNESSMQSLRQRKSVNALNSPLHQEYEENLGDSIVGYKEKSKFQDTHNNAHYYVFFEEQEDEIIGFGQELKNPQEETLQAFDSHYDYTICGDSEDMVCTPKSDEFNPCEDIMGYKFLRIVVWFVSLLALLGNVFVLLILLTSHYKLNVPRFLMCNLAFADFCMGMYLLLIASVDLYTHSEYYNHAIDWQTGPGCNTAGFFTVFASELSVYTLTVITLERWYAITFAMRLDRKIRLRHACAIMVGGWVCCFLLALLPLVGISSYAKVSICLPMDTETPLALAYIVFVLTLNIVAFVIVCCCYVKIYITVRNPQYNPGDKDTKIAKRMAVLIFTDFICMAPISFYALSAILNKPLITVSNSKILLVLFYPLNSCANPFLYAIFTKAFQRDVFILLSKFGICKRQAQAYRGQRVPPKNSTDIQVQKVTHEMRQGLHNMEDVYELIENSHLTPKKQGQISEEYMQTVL
#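 HEK 293 cells stably expressing TSHR and a cAMP-gated CNG channel; parental CNG-only cells as counterscreen. Cells preloaded 60 min with membrane potential dye plus 100 uM RO 20-1724, then compound 30 min; fluorescence read at 590 nm.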
# Hsp90 Hop PPI – changes Hsp90-Hop TPR2A binding signal, up or down; AID 595; 71,000 tested, 0.44% active; AlphaScreen TPR2A-His6 binding biotin-Hsp90 C-terminal peptide; Potency, µM (highest dose often 57 µM), for the others: at the highest dose activity change, negative = inhibition; active = well fitted curve in either direction with a large enough effect; inconclusive = small, poorly fitted or top-dose-only effect, or another doubt; note: % is set by controls: 0 for no effect and ±100 for the full control effect
# * marks the source's active call; other numbers are inactive results; ? = inconclusive; · = not tested or not shown; ! = not confirmed by another sample; [ ] = dose if it differs, or a comment. Hits are enriched below; roughly 3.5% of the tested compounds scored in any of these assays. Potency is the fitted concentration of half-maximal effect.
SMILES,IkB signaling,CRE-bla Fsk,HEK293 cAMP cs,TSHR ag,Hsp90 Hop PPI
COCCNc1cc(-c2ccccc2C(F)(F)F)ncn1,0.6%[11.4 µM],?,0.316µM*,?,-13.8%
COc1ccccc1CNc1cc(-c2ccccc2C)ncn1,12.9%[11.4 µM],15.4%,15.8µM*,?,-3.7%
CC(C)C[C@@H](CC(=O)N[C@@H](CCC(=O)O)CC(=O)O)NC(=O)[C@@H]1CNCC[C@H]1NC(=O)C[C@H](CCCN)NC(=O)C[C@H](Cc1c[nH]c2ccccc12)NC(=O)[C@@H]1CCCC[C@H]1N,-1.0%,-13.2%,9.8%,5.6%,-9.8%
COc1cc2c(cc1OC)-c1cc(OCc3cccnc3)nc(=O)n1CC2,-1.9%,3.98µM*,-3.4%,12.1%,-9.2%
COc1cc2c(cc1OC)-c1cc(NC3CCCCCC3)nc(=O)n1CC2,-1.7%,1µM*,19.4%,10µM*,-0.5%
CC(C)Cn1c(N)c(C(=O)NCCN2CCOCC2)c2nc3ccccc3nc21,-0.1%,10µM*,?,?,27.5%
Cc1ccnc(SCC(=O)Nc2sc3c(c2C#N)CCCC3)n1,0.9%,26.6%,20µM*,?,-1.4%
Cn1cc(/C(Cc2ccccc2)=N\O)c2ccccc21,-1.3%,12.5%,28.8%,20µM*,-7.6%
Cc1ccc2cc(CN(Cc3cccs3)C(=O)c3ccco3)c3nnnn3c2c1C,-0.8%,3.16µM*,?,?,-2.5%
COc1ccc2c(c1)c(CC(=O)N1CCOCC1)c(C)n2C(=O)c1ccc(Cl)cc1,?,4.1%,39.8µM*!,?,2.2%
Cc1ccc2c(c1)cc(CN(Cc1cccs1)C(=O)c1ccco1)c1nnnn12,0.8%,?,15.8µM*,?,-2.3%
CC(=O)Nc1ccccc1-c1nc2ccccc2n(CC(=O)Nc2cccc(C(F)(F)F)c2)c1=O,1.0%,·,·,·,·
CCCCNC(=O)CC1Nc2ccccc2NC1=O (stereo not drawn),2.3%,3.0%,-1.0%,-0.4%,3.0%
CCc1nnc(NC(=O)CSc2nnc(COc3ccccc3)n2-c2ccc(C)cc2)s1,-0.3%,-2.8%,?,?,-2.8%
COCc1nc2c([nH]1)c(=O)n(C)c(=O)n2CC(C)C,-0.2%,12.6µM*!,?,?,-3.6%
COc1cccc(C(=O)Nc2ccccc2-c2nc3ccccc3s2)c1,-1.3%,·,·,·,·
CCOC(=O)c1oc2ccccc2c1NC(=O)C1CCCCC1,0.9%,?,15.8µM*,?,4.2%
N#CCSc1nnc2ccc3ccccc3n12,1.0%,-3.8%,-1.6%,6.1%,-2.8%
CCNc1ncc2nc(-c3cccs3)c(=O)n(Cc3ccc(F)cc3)c2n1,-0.6%[11.4 µM],?,2.4%,-11.2%,-1.2%
CCN(CC)CCCNc1cc2n(c(=O)n1)CCc1cc(OC)c(OC)cc1-2,-0.9%,?,2.9%,5.1%,-5.7%
O=C1OC2(c3ccc(O)cc3Oc3cc(O)ccc32)c2c1c(-c1ccccc1)c(-c1ccccc1)c(-c1ccccc1)c2-c1ccccc1,-1.7%[11.4 µM],?,16.6%[11.4 µM],9.4%[11.4 µM],?
Cc1nc(NCc2ccccc2)c2nc(-c3ccccc3)n(CCN3CCOCC3)c2n1,·,?,31.6µM*,?,-5.2%
O=C1c2ccccc2C(=O)N1c1cccc(-c2nc3ccccc3o2)c1,2.1%,3.16µM*,12.0%,4.5%,-1.7%
COCCn1c(=O)c(-c2ccc(F)cc2)nc2cnc(N3CCOCC3)nc21,0.0%[11.4 µM],2µM*,2.4%,1.5%,-6.2%
CN(C)C(=O)c1ccc(-c2ccc3ncnc(N(C)C)c3c2)cc1,-4.5%[11.4 µM],?,5.7%,8.8%,-0.2%
SMILES,IkB signaling,CRE-bla Fsk,HEK293 cAMP cs,TSHR ag,Hsp90 Hop PPI
COc1cccc(Cn2c(=O)cnc3cnc(Nc4cccc(OC)c4)nc32)c1,-3.1%[11.4 µM],-23.3%,?,?,-4.0%
C/C(N)=C(/C#N)C(=O)CSc1nnc(Nc2c(C)cccc2C)s1,0.4%,-11.1%,5.3%,-0.7%,-2.8%
Cc1ccc(-c2nc(-c3ccccn3)no2)cc1,·,·,26.3%,6.7%,·
COC(=O)[C@@]1(Cc2ccc(F)cc2)[C@H]2c3cc(C(=O)N4CCCC4)n(CC4CC4)c3C[C@H]2CN1C(=O)c1ccccc1,·,-6.3%,3.98µM*,?,-4.1%
Cc1ccccc1Cn1c(-c2cncs2)nc2ccccc21,2.6%,?,31.6µM*,?,-3.3%
c1ccc(Nc2nc(-c3cccnc3)nc3ccccc23)cc1,-5.8%[11.4 µM],10µM*,?,?,10.7%
CCOc1cc(C(=O)OCc2ccc(C(=O)OC)o2)cc(Br)c1OC,0.7%,?,31.6µM*,?,13.9%
C[C@@H](c1ccccc1)N1C(=O)[C@H]2[C@@H]3[C@H](O)[C@H](O)CC(=O)[C@H]3CC[C@H]2C1=O,·,·,-0.6%[11.4 µM],-3.2%[11.4 µM],·
COCCn1c(C(=O)N2CCCC2)cc2c1C[C@H]1CN(C(=O)c3ccccc3)[C@@](Cc3ccc(OC)cc3)(C(=O)OC)[C@@H]21,·,-12.1%,?,?,-0.5%
O=c1c2[nH]c3ccccc3c2ncn1Cc1ccccn1,1.2%,10µM*,1.7%,10.0%,-0.6%
COC(=O)[C@@]1(Cc2ccc(F)cc2)[C@H]2c3cc(C(=O)N4CCCC4)n(Cc4ccc(S(C)(=O)=O)cc4)c3C[C@H]2CN1C(=O)c1ccccc1,·,-8.7%,15.8µM*,?,-15.5%
CN1CCc2c(cc(O)c(O)c2Cl)[C@H](c2cccc(Cl)c2)C1,8.5%,-2.6%,?,?,12.6µM*
Cc1ccc(NC(=O)Cn2c(=O)n(Cc3ccc(F)cc3)c(=O)c3cccnc32)cc1C,-1.9%,·,·,·,·
CC1=C(C(=O)OCc2ccccc2)C(C2CC2)NC(=O)N1CCCCCC(=O)O (stereo not drawn),·,23.1%,20µM*,?,-1.7%
Cc1nc2cnc(N3CCNCC3)nc2n(C2CC2)c1=O,1.0%[11.4 µM],12.6µM*,4.4%,-0.2%,0.0%
N[C@H](Cc1ccc(F)cc1)C(=O)O,9.2%,8.5%,7.8%,8.1%,-6.2%
O=C(CSc1nc(C2CC2)nc2sc3c(c12)CCCC3)NCc1ccco1,-0.8%,1.4%,?,?,-1.4%
O=c1c(/C=N/O)c(Nc2ccccc2)nc2ccccn12,-5.1%,?,10.8%,11.2%,-1.4%
O=C(NCCN1CCOCC1)c1ccc(-n2c(=O)c(=O)[nH]c3ccccc32)cc1,·,·,-11.0%,-6.7%,·
Cc1ccccc1N1C(=O)c2cc(S(N)(=O)=O)c(Cl)cc2N[C@H]1C,0.6%[25.6 µM],-1.8%[17.1 µM],17.0%[25.6 µM],1.8%[25.6 µM],-0.8%[26 µM]
